Vaccinia Venus: vaccinia inhibition (Venus reporter). Potency, µM (series often up to 36.5 µM), for inactives: at the highest dose activity change, negative = inhibition, actives largely listed as inhibitors. Vaccinia virus Venus reporter expression, fluorescence. AID 720580. hit rate 0.46% among 330,000; calls by dose curve; tested in A549 cells; further: nearly all actives have a fitted effect of over 30% in size
LASV entry inh: blocks Lassa virus binding to or entry into cells | Lassa virus pseudotype entry inhibition, cell reporter | Potency, µM (top dose mostly 37.9 µM), without a hit: at the top dose activity change, negative = inhibition, hits mostly inhibitors | hit rate 1.2% among 300,000; calls by dose curve; tested in HEK293 cells; further: nearly all actives have a fitted effect of over 50% in size
HCV inh: HCV inhibition | Huh7.5.1 HCVcc-Cre infection, luciferase reporter, 44 h | Potency, µM (titrated, usually from 41.8 µM), for the others: at the highest dose activity change, negative = inhibition, actives largely listed as inhibitors | hit rate 3.4% among 340,000 | AID 651820; active means well fitted inhibition curve with a large enough effect; inconclusive means small, poorly fitted or top-dose-only effect, or another doubt; inactive means no such curve, though single readings can be large or run the other way
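Infectious HCVcc-Cre (~0.5 moi) was added to cells just after compound, with cells seeded 4 h earlier at 1,000 per well. Luciferase activity after 44 h culture reported infection; substrate was incubated 15 min at room temperature before reading.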
FMDV antiviral: blocks foot and mouth disease virus | FMDV antiviral cell-based qHTS | Potency, µM (titrated, usually from 57.9 µM), for the others: top-dose activity change, negative = inhibition, actives largely listed as inhibitors | hit rate 1.2% among 410,000; calls by dose curve; tested in HEK293T cells; further: read-out not given here; nearly all actives have a fitted effect of over 45% in size
Marburg entry inh: inhibitors of Marburg virus binding or cell entry. Marburg virus pseudotyped entry inhibition, cell reporter. Potency, µM (highest dose often 37.8 µM), inactives show top-dose activity change, negative = inhibition, usual class: inhibitors. hit rate 1.8% among 300,000. AID 540276; calls by dose curve; tested in HEK293 cells
Vaccinia mCherry: inhibitors of vaccinia virus infection (mCherry reporter signal) | Vaccinia virus mCherry reporter infection, fluorescence | Potency, µM (highest dose often 36.5 µM), for inactives: top-dose activity change, negative = inhibition, hits mostly inhibitors | hit rate 0.63% among 310,000; calls by dose curve; tested in A549 cells; further: nearly all actives have a fitted effect of over 35% in size
* = called active by the depositor; i = inactive; ? = inconclusive; nt = no result shown; [ ] = another dose, or the depositor's remark. This is a sample that favours compounds with a hit; in the whole collection about 5.3% have one here. On the % scale 0 is the no-effect control and ±100 the full control effect; potency means the concentration at half of the fitted maximal effect.

SMILES	Vaccinia Venus	LASV entry inh	HCV inh	FMDV antiviral	Marburg entry inh	Vaccinia mCherry
C=CCOC(=O)C(C(C)=O)C(NC(=O)OC)c1ccc(F)cc1 (stereo not given)	nt	nt	nt	nt	20%[14.2 µM]	nt
CC(NCC(O)COc1ccc2ccccc2c1)c1ccccc1 (stereo not given)	-14%	1%	6.3µM*	-20%	?	?
COc1ccc2c(c1)c1ccc3c(c1n2C)C(=O)C=CC3=O	-16%	nt	?	28µM*	nt	-20%
CC(=O)Nc1cccc(NC(=O)CCNC(=O)c2ccccc2)c1	-8%	-3%	3.2µM*	4%	26%	-11%
CCOc1ccc2nc(NC(=O)c3ccccn3)sc2c1	?	?	?	-84%	?	7.9µM*
O=C(CSc1nnc(-c2ccccc2)n1Cc1ccco1)Nc1ccc(S(=O)(=O)N2CCCC2)cc1	nt	?	14µM*	-28%	?	nt
CN(C)c1ccc(C=C2C(=O)NC(=O)NC2=O)cc1	2%	-25%[46.1 µM]	4%	-10%	3%[46.1 µM]	i
CC(C)OCc1cc(CN2CCN(c3cccc(C(F)(F)F)c3)CC2)c(O)c2ncccc12	-27%[7.34 µM]	?	nt	-25%	?	4µM*
c1ccc2c(-c3nc(C4CCCCC4)no3)cc(-c3ccncc3)nc2c1	nt	-16%	8.9µM*	-21%	?	nt
O=C(Nc1ccc(Cl)c(C(F)(F)F)c1)C1CCCN(S(=O)(=O)c2cccc3cccnc23)C1 (stereo not given)	?	5.6µM*	nt	?	nt	-29%
COC(=O)c1cccc(C(=O)NCc2nc(-c3cccc(NC(=O)c4ccoc4C)c3)oc2C)c1	-23%	nt	nt	22µM*	nt	-26%
CC(C)NC(=O)NC1N=NC(Nc2ccc(Cl)cc2)=N1 (stereo not given)	nt	nt	nt	nt	1%[46.1 µM]	nt
Oc1ccc(/C=N/NC(=S)Nc2cccnc2)cc1O	-12%	?	-3%	?	?	-10%
COC(=O)c1ccc(CN2C(=O)[C@@]3(CC(C)=C[C@@H](COc4ccccc4)O3)c3ccccc32)cc1	nt	nt	nt	nt	21%[14.2 µM]	nt
Cn1c(=O)n(C)c2cc(NC(=O)Cc3ccccc3[N+](=O)[O-])ccc21	nt	nt	5%	-7%	nt	nt
CC1CN(C(=O)CCC(=O)NCCCc2ccccc2)c2ccccc2O1 (stereo not given)	4%	nt	-1%	-22%	nt	10%
Cn1c2ccccc2c2ccc3c(c21)C(=O)C=CC3=O	13%	10%	?	20µM*	3%	-11%
Cc1cccc(S(=O)(=O)N(C)C[C@@H]2OCc3cnnn3CCCC(=O)N([C@@H](C)CO)C[C@@H]2C)c1	-8%	nt	nt	-20%	nt	1%
CC(/C=N/Nc1nc2ccccc2[nH]1)=C\c1ccccc1	nt	?	?	3%	7.3µM*	nt
Cc1ccc(OCC(=O)Nc2ccc3c(c2)nc(CCN2CCC(C)CC2)n3C)cc1	-30%	?	13µM*	-11%	?	-12%
O=C(C[n+]1cccc2cc(Cl)ccc21)c1ccc(Br)cc1	126%	nt	nt	nt	nt	i
Cc1ccc(/C=C/C(=O)NC2=NCCS2)cc1	-21%	1.6µM*	-5%	-38%	3.2µM*	-1%
Cc1c(/C=N/Nc2nc3ccccc3[nH]2)c2ccccc2n1C	-28%	?	?	?	?	i
Clc1ccccc1-c1nc(-c2ccccc2)n[nH]1	nt	?	?	27%	7%	nt
COc1cc(C(=O)OCCCN(C)C)cc(OC)c1OC	-7%	-9%	14%	-2%	6%[46.1 µM]	-3%
SMILES	Vaccinia Venus	LASV entry inh	HCV inh	FMDV antiviral	Marburg entry inh	Vaccinia mCherry
Cc1ccc(NC(=O)c2sc(C)nc2C)c(C)c1	-6%	25%[46.1 µM]	3%	0%	?	-17%
CCN(CC)S(=O)(=O)c1ccc(C(=O)NCCSc2c[nH]c3ccccc23)cc1	-9%	26µM*	?	-10%	-11%	4%
CC(=O)Nc1ccc(-c2ccc(NC(C)=O)cc2)cc1	-10%	17%	8%	59%	?	i
Nc1nc2ccccc2n1/N=C/c1ccc([N+](=O)[O-])s1	?	?	3.5µM*	-1%	?	?
CCN(CC)C(=O)C1CCCN(C(=O)c2cc(COc3cccc(OC)c3)on2)C1 (stereo not given)	-20%	-14%	-13%	1%	-16%	-7%
COc1cc(Nc2nc(-c3ccccc3)c3cc(C)ccc3n2)cc(OC)c1OC	-21%	?	10µM*	?	?	-29%
Cc1ccc2c(C)nc(Nc3nc(CSc4nnnn4-c4ccccc4)cc(=O)[nH]3)nc2c1	?	?	11µM*	11%	-2%	?
CCn1c2ccccc2c2nc3cc(S(=O)(=O)N4CCOCC4)ccc3nc21	?	?	10µM*	-26%	?	?
CC(C)C(=O)Nc1ccc(NC(=O)c2ccccn2)cn1	-8%	?	-1%	-58%	11µM*	-9%
CCOc1ccc(NC(=O)NCCN2CCN(c3cc(Cl)ccc3C)CC2)cc1	-1%	?	nt	-20%	9%[46.1 µM]	-1%

Screening results (PubChem BioAssay)
